Measured values from PubChem BioAssay (NCATS).
Results filed as inconclusive are left out. Calls of active or inactive are those of the source. Calls follow the shape of the dose curve; as a rule, active = well fitted inhibition curve with a large enough effect; inconclusive = small, poorly fitted or top-dose-only effect; inactive = flat fitted curve, though single readings scatter.

Each compound was assayed on CRL-7250 (assay: qHTS assay to identify novel small-molecules to repurpose for Merkel cell carcinoma treatment (AID 1296009; also: nearly all actives have a fitted effect of over 60% in size)). Conditions: MCC and control cell lines, CellTiter-Glo viability, 72 h; series mostly up to 92 µM; activity change, negative = cytotoxicity: at the top concentration.
How it was run: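 Cell viability measured by CellTiter-Glo following 72 hr compound treatment at 37 degree celsius, with NPC and MIPE libraries tested in 8- and 11-point concentration series.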

| SMILES | outcome |
| --- | --- |
| O=C(/C=C/c1ccccc1)O[C@@H]1[C@@H](CO)O[C@@](CO)(O[C@H]2O[C@H](CO)[C@@H](O)[C@H](O)[C@H]2O)[C@H]1O | inactive [at 17.4 µM] |
| COc1cccc(CN(C(=O)CC(C)(C)C)[C@H]2C[C@H](C(=O)N3CCNCC3)N(Cc3ccc4c(c3)OCO4)C2)c1 | inactive |
| CC(=O)O[C@@H]1[C@@H](OC(=O)/C=C/c2ccccc2)[C@@H](OC(C)=O)[C@H](O[C@H]2[C@@H]3C=CO[C@@H](O[C@@H]4O[C@H](CO)[C@@H](O)[C@H](O)[C@H]4O)[C@@H]3[C@@]3(CO)O[C@@H]23)O[C@H]1C | inactive [at 17.4 µM] |
| CC12CCC3c4ccc(OC5OC(C(=O)O)C(O)C(O)C5O)cc4CCC3C1CCC2O (stereo not given) | inactive |
| C=C1CC[C@@H]2[C@](C)(CO[C@@H]3O[C@H](CO)[C@@H](O)[C@H](O)[C@H]3O)CCC[C@@]2(C)[C@@H]1CCC1=CCOC1=O | inactive [at 17.4 µM] |
| COCC(=O)N1CCc2cc(-c3csc(NC(=O)c4cc(OC)cc(OC)c4)n3)ccc21 | inactive |
| CC(C)C1(O[C@@H]2O[C@H](CO)[C@@H](O)[C@H](O)[C@H]2O)CC=C(CO)CC1 (stereo not given in full) | inactive |
| CN1CCc2cc3c(cc2C(=O)Cc2cc4c(cc2C1)OCO4)OCO3 | inactive |
| O=C(/C=C/c1ccc(O)cc1)OC[C@H]1O[C@@H](OC(=O)/C=C/c2ccccc2)[C@H](O)[C@@H](O)[C@@H]1O | inactive [at 17.4 µM] |
| CCOC(=O)c1ccc(NC2CCCCC2)c(N)c1 | inactive |
